Compounds with a hit are over-represented: about 10% of the library has one in this group of screens.
L3MBTL1 inh: blocks human L3MBTL1. AlphaScreen L3MBTL1–H3K9me1 peptide binding. Potency, µM (series often up to 57.1 µM), for the others: at the highest dose activity, negative = inhibition, most hits filed as inhibitors. Q9Y468. 0.66% of 230,000 active; note: % is set by controls: 0 for no effect and ±100 for the full control effect; nearly all actives have a fitted effect of over 60% in size
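Read-out is AlphaScreen signal from streptavidin donor and nickel chelate acceptor beads (10 ug/mL final each) bridging L3MBTL1 (50 nM) and biotinylated K9-monomethylated H3(1-15) peptide (75 nM), after 30 min compound exposure at room temperature.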
BAZ2B inh: blocks human BAZ2B; Q9UIF8; AlphaScreen BAZ2B-H3K14Ac peptide displacement; Potency, µM (titrated, usually from 114 µM), for the others: at the top dose activity change, negative = inhibition, most hits filed as inhibitors; 4.4% of 360,000 active; note: % is set by controls: 0 for no effect and ±100 for the full control effect; nearly all actives have a fitted effect of over 60% in size
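Multi-concentration screen (max 110 uM) measuring displacement of acetylated histone H3 peptide from BAZ2B by AlphaScreen, using 50 nM protein, 50 nM peptide and 10 ug/mL streptavidin donor plus Ni-chelate acceptor beads.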
JMJD2A Tudor: JMJD2A Tudor domain (human) inhibition; Potency, µM (doses to about 114 µM), inactives show top-dose activity change, negative = inhibition, actives largely listed as inhibitors; AlphaScreen JMJD2A-Tudor / H3K4me3 peptide binding; AID 504339; 4.4% of 390,000 active; O75164; note: % is set by controls: 0 for no effect and ±100 for the full control effect; nearly all actives have a fitted effect of over 50% in size
Target sequence (O75164 whole entry, looked up, the tested form may be a part): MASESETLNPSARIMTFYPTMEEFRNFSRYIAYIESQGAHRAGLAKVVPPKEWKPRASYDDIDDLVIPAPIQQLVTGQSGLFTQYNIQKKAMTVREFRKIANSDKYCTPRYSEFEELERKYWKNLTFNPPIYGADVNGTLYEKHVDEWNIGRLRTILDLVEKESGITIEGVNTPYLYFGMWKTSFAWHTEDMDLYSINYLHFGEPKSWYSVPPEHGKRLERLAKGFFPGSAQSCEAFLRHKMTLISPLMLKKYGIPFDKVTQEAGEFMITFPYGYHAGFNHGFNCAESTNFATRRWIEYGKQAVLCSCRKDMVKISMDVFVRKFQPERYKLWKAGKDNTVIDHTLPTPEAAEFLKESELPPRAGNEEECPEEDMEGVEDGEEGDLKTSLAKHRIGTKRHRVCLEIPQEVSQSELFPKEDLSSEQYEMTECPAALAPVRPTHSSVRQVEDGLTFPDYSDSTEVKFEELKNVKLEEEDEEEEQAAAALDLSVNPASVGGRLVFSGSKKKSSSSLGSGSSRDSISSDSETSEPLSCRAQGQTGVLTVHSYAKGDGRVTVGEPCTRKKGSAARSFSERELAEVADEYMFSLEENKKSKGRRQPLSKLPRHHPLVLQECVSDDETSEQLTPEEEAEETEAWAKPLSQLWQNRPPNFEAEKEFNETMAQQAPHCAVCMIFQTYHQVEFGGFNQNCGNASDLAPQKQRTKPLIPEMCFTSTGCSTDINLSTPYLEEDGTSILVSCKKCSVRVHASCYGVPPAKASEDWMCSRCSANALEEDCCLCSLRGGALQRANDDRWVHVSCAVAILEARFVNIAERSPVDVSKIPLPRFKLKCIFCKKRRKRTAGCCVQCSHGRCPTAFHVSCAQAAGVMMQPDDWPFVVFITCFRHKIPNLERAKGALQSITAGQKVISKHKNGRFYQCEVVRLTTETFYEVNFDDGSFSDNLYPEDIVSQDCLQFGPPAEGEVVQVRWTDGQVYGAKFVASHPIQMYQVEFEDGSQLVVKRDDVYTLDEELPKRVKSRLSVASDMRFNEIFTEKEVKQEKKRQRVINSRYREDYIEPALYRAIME
GLS inh: blocks human kidney-isoform glutaminase activity | O94925 | 0.21% of 410,000 active | GLS enzymatic activity, qHTS titration | Potency, µM (series often up to 45.5 µM), inactives show top-dose activity change, negative = inhibition, hits mostly inhibitors; note: % is set by controls: 0 for no effect and ±100 for the full control effect
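Assay buffer: 45 mM KH2PO4 pH 8.2, 0.02% Tween-20. hKGA acts on L-glutamine (1 mM solution added); product glutamate is reported by an oxidase/peroxidase Amplex Red coupling, with fluorescence taken at baseline and 30 min.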
HP1b chromo inh: inhibitors of HP1-beta chromodomain binding to methylated histone tails; Potency, µM (top dose mostly 114 µM), for inactives: at the top dose activity change, negative = inhibition, usual class: inhibitors; AID 540317; AlphaScreen HP1-beta / biotin-H3K9me3 peptide binding; 0.56% of 390,000 active; P83916; note: nearly all actives have a fitted effect of over 70% in size
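AlphaScreen: HP1-beta (50 nM) preformed 30 min with biotin-H3(1-18)K9me3 peptide (50 nM) in PBS pH 7.4, 0.01% Tween-20. Compound added for 30 min at RT, then streptavidin donor/nickel chelate acceptor beads (10 ug/mL) for 30 min.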
G9a block: inhibitors of human histone lysine methyltransferase G9a. Potency, µM (series often up to 102 µM), for the others: at the top dose activity, negative = inhibition, hits mostly inhibitors. AID 504332. 8.8% of 350,000 active. Q96KQ7. G9a H3K9 monomethylation, AlphaScreen, 2 h; note: % is set by controls: 0 for no effect and ±100 for the full control effect; nearly all actives have a fitted effect of over 75% in size
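G9a (20 nM) preincubated 15 min RT with compounds, then 500 nM biotinylated H3K9 peptide and 20 uM SAM added; 2 h RT reaction. Monomethyl-H3K9 product detected by AlphaScreen with anti-H3K9me1 antibody, streptavidin donor and anti-rabbit IgG acceptor beads.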
* marks the source's active call; other numbers are inactive results; u = inconclusive; x = no result given; ! = not active in a repeat; [ ] = dose if it differs, or a comment. Calls come from the whole dose curve; as a rule, active = well fitted curve in the direction sought with a large enough effect; inconclusive = small, poorly fitted or top-dose-only effect, or another doubt; inactive = no such curve, though single readings can be large; an effect the other way counts as inactive or inconclusive. Potency is the fitted concentration of half-maximal effect.

SMILES	L3MBTL1 inh	BAZ2B inh	JMJD2A Tudor	GLS inh	HP1b chromo inh	G9a block
c1ccc(C(NCc2cccnc2)(c2ccccc2)c2ccccc2)cc1	x	x	x	x	x	-32%[59 µM]
COc1ccc(-c2nc(C)c(CCNS(=O)(=O)c3cc(C)c(C)cc3C)s2)cc1	x	-10%	-24%	5%	6%[57 µM]	-2%[59 µM]
COc1ccc(C(OCC(O)CN2CCC(O)CC2)c2ccc(OC)cc2)cc1 (stereo unspecified)	x	-14%	-18%	-3%	-2%	-13%
Cc1ncn(-c2ccccc2)c1-c1ccccc1	-14%	50µM*	u	2%	-5%	21%[2.33 µM]
Cc1ccccc1NC(=O)CSc1nnc(COc2ccc(Cl)cc2)o1	x	-2%	-27%	1%	8%	u
Cc1sc2ncnc(N(C)CCc3ccccn3)c2c1C	x	25µM*	1.4µM*	37%	18µM*	-140%[59 µM]
COc1cc(-c2nc(-c3ccccc3)c(-c3cc([N+](=O)[O-])ccc3C)[nH]2)cc(OC)c1OC	-30%	u	u	-8%	-30%	10µM*
COc1cc2oc(=O)cc(C)c2c(OC)c1OC	1%	4%	-2%	5%	25%	5%[59 µM]
S=C(c1ccc(-c2cccc(Cl)c2)o1)N1CCOCC1	x	45µM*	50µM*	-13%	35µM*	u
CCOC(=O)CCSc1nc(N2CCOCC2)c2c(c1C#N)CC(C)(C)OC2	x	8%	8%	-6%	-22%	35µM*
O=C(COc1ccccc1Cl)Nc1cc(-c2ccccc2F)nn1-c1ccccc1	x	1%	-16%	2%	24%[57 µM]	-3%[59 µM]
CCOc1ccccc1NC(=O)C1CCN(S(=O)(=O)c2c(C)noc2/C=C/c2ccc(C)cc2)CC1	x	2%	-6%	-7%	27%[57 µM]	-3%[59 µM]
COc1ccc(C(=O)COC(=O)Cn2c(C)csc2=O)c(OC)c1	u	u	u	0%	-14%	u
CCOc1ccccc1NC(=O)CSc1nc(N)c(C#N)cc1C#N	1%	-26%	-13%	7%	30%	u
Cc1ccc(NC(=O)Cn2c(=O)c(CNc3ccccc3)cc3cc4c(cc32)OCCO4)cc1	x	1%	-16%	-20%	22%	-11%[59 µM]
COc1ccccc1CNc1ncnc2c1c(-c1ccccc1)cn2-c1ccc(Br)cc1	x	-24%	-21%	-1%	30%	-29%[59 µM]
CN(CCCS(=O)(=O)[O-])c1ccc(/C=C/c2ccc3ccccc3[n+]2C)cc1	x	u	u	-2%	3%	32µM*
Cc1ccccc1OCc1nnc(SCc2nc3ccccc3c(=O)[nH]2)n1C	-6%	-4%	-6%	9%	42%	10%
Cc1nc(-c2cccc(F)c2)sc1CCNC(=O)Cc1ccc(F)cc1	x	7%	-11%	2%	17%[57 µM]	33%[59 µM]
CCN(c1ccccc1)c1cc2ccccc2c(=O)[nH]1	x	-21%	18µM*	u	-7%[57 µM]	u
CCOc1ccc(-n2nc(CO)c(C(=O)NCCCc3ccccc3)n2)cc1	x	9%	-4%	0%	45%	3%[59 µM]
COc1ccc(C(=O)N/N=C(/C)c2ccc(N3CCCCC3)cc2)cc1	-4%	2%	50µM*	u	8%	20%[59 µM]
Oc1cccc(Nc2ncnc3c2oc2ccccc23)c1	x	u	-27%	3%	22%	50µM*
O=C(CC1Nc2ccccc2NC1=O)NCCc1ccccc1 (stereo unspecified)	-10%	5%	-18%[57.1 µM]	4%	53%	11µM*
O=C(N/N=C/c1cc([N+](=O)[O-])ccc1O)c1cc(-c2ccccc2)nc2ccccc12	u	32µM*	u	-1%	9%	u
SMILES	L3MBTL1 inh	BAZ2B inh	JMJD2A Tudor	GLS inh	HP1b chromo inh	G9a block
Cc1ccc(C)c(Cn2c(=O)cc(C)c3c(C)nn(-c4cccc(F)c4)c32)c1	x	-20%	2%	12%	6%	7%[59 µM]
CC(C)S(=O)(=O)C1=NSC2=NC(=O)/C(=C\c3ccc(OC(=O)c4ccco4)cc3)C(=N)N21	x	u	7%	30%	32%	19%[0.0925 µM]
CCCCC1C(=O)N(c2ccccc2)N(c2ccc(O)cc2)C1=O (stereo unspecified)	3%	5%	56µM*	-18%	u	3.5µM*!
O=C1OC(c2ccc3ccccc3c2O)(c2ccc3ccccc3c2O)c2ccccc21	x	x	32µM*	11µM*	u	x
COc1cc(/C=C/c2[nH]c(=O)[nH]c(=O)c2[N+](=O)[O-])cc([N+](=O)[O-])c1O	x	56µM*	u	u	-8%	45µM*
COc1ccc(-c2nc3ccccc3o2)cc1NC(=O)c1ccc(N2CCC(C)CC2)c([N+](=O)[O-])c1	x	-24%	-29%	-2%	2%	-30%[59 µM]
O=C(CN1CCN(c2ccccc2O)CC1)Nc1ccc([N+](=O)[O-])cc1Br	x	x	-16%	u	13%	u
CCOC(=O)c1c(C)[nH]c(C2=NNC(=NC3CC3)SC2)c1C	-21%	-32%	u	13%	u	18µM*
O=C(CCOc1ccccc1)N1CCN(c2ccc(O)cc2)CC1	-24%	u	u	11µM*	u	u
N#Cc1c(Nc2ccccc2C(F)(F)F)s[nH]c1=O	-3%	-11%	-13%	-24%	24%	14µM*
COc1ccc(NC(=O)CSc2nc(-c3ccco3)nc3cc(=O)[nH]n23)cc1	x	79µM*	-10%	-27%	22%	2%[59 µM]
O=C(CCc1ccc(O)c(O)c1)NNC(=S)Nc1ccc(Br)cc1Cl	-3%	-2%	-18%	10%	-15%	18µM*
COc1ccc2[nH]c3c(=O)n(Cc4ccc(C(=O)N5CCCCCC5)cc4)c(=S)[nH]c3c2c1	4%	-37%	u	-27%	28%	u
COc1ccc(OCC(=O)N2CCc3c([nH]c4ccccc34)C2c2ccccn2)cc1 (stereo unspecified)	-22%	u	56µM*	3%	-13%	u
O=C(CN1CCN(c2ccccc2O)CC1)NC(c1ccccc1)c1ccccc1	-4%	-38%	u	14%	2%	12%[59 µM]
Cc1ccc(C(=O)CC2(O)C(=O)N(C)c3ccccc32)s1 (stereo unspecified)	-23%	-10%	3%	-3%	47%	45µM*
Fc1ccccc1Nc1n[nH]c(=S)s1	-1%	50µM*	2.8µM*	-9%	45µM*	2.8µM*
O=C(c1cc(-c2ccncc2)nc2ccc(Cl)cc12)N1CCN(Cc2ccc3c(c2)OCO3)CC1	-7%	40µM*	u	-23%	-21%	u
NS(=O)(=O)c1ccc(NC(=S)NC(=O)c2ccc3c(c2)OCO3)cc1	9%	-22%	10%	12%	17%	40µM*
CC(CNc1nc2ccccc2c2nc(-c3ccccc3)nn12)c1ccccc1 (stereo unspecified)	x	3%	5%	-16%	36%	-24%[59 µM]
Cc1ccc(S(=O)(=O)c2nc(-c3ccccc3F)oc2N2CCCCC2)cc1	x	u	-22%	11%	-17%	u

High-throughput results deposited in PubChem by National Center for Advancing Translational Sciences (NCATS).
